Test results taken from PubChem BioAssay (NCATS).
Unmarked numbers belong to inactive results. Inconclusive results are not listed. A call without a number means that no potency is given here. Calls of active or inactive are those of the source. Calls follow the shape of the dose curve; as a rule, active = well fitted curve in the direction sought with a large enough effect; inconclusive = small, poorly fitted or top-dose-only effect, or another doubt; inactive = no such curve, though single readings can be large; an effect the other way counts as inactive or inconclusive.

What was measured:
[1] = biological target: Glutathione peroxidase 1 (Homo sapiens) (UniProt P07203); experiment: Primary qHTS Assay for Inhibitors of Recombinant Selenoprotein Glutathione Peroxidase 1 (GPX1) (AID 1845191); also: nearly all actives have a fitted effect of over 65% in size
Sequence of Glutathione peroxidase 1 (Homo sapiens) (P07203 whole entry, looked up): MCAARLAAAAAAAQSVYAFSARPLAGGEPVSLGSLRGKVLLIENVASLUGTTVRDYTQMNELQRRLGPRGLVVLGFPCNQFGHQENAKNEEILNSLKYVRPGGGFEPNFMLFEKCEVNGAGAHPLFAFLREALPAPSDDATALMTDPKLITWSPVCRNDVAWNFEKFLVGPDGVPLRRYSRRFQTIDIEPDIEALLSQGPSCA
Procedure, shortened: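 GR-coupled readout: NADPH consumption tracked by fluorescence, ex 340/em 450 nm, at t=0 and after 15 min at RT. Final mix 10 nM GPX1, 1 mM GSH, 0.5 mM CHP, 0.5 mM NADPH, 100 nM GR, 0.01% BSA, following 30 min enzyme–compound preincubation.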

[2] = biological target: Phospholipid hydroperoxide glutathione peroxidase GPX4 (Homo sapiens) (UniProt P36969); experiment: Primary qHTS Assay for Inhibitors of Recombinant Selenoprotein Glutathione Peroxidase 4 (GPX4) (AID 1845192); also: nearly all actives have a fitted effect of over 65% in size; as to activity change, negative = inhibition: series mostly up to about 50 µM
Sequence of Phospholipid hydroperoxide glutathione peroxidase GPX4 (Homo sapiens) (P36969 whole entry, looked up): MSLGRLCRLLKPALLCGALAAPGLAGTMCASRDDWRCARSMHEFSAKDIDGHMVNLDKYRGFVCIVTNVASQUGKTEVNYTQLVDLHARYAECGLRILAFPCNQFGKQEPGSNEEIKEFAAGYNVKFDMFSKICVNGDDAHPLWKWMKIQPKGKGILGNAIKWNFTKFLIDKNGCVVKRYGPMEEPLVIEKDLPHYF
Procedure, shortened: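 Steps: GPX4 plus compound, 30 min RT; add GR/GSH/NADPH master mix; start with cumene hydroperoxide; read 340/450 nm fluorescence at 0 and 15 min. Finals were 200 nM GPX4, 1 mM GSH, 0.5 mM CHP, 0.5 mM NADPH, 100 nM GR.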

[3] = biological target: Luciferin 4-monooxygenase (Photinus pyralis) (UniProt P08659); experiment: Primary firefly luciferase (FLuc) qHTS assay for identification of artifact compounds. (AID 1845220); also: nearly all actives have a fitted effect of over 60% in size; as to activity change, negative = inhibition: series mostly up to about 54 µM
Procedure, shortened: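 D-luciferin and ATP (10 uM each, final) in Tris acetate buffer pH 7.6 were incubated with compounds for 15 min at room temperature. The reaction was started with 10 nM Photinus pyralis luciferase and luminescence read after 5 min. Percent inhibition was fitted to a 4-parameter Hill equation.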

[4] = Primary fluorescence-based thiol-reactive (MSTI) qHTS assay for identification of artifact compounds. (AID 1845221); also: nearly all actives have a fitted effect of over 65% in size; also: potency is read from the fitted curve at half-maximal effect;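 as to activity change, negative = thiol reactive: series mostly up to about 54 µM; thiol-reactive compounds lower the probe fluorescence signal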
Procedure, shortened: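 In PBS pH 7.4 with 2% DMSO, each compound met 4 uM MSTI for one hour at ambient temperature, shielded from light, before fluorescence detection.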

[5] = tested on: Nanoluciferase (engineered Oplophorus gracilirostris luciferase); experiment: Primary Nanoluciferase (NLuc) qHTS assay for identification of artifact compounds. (AID 1845222); also: series mostly up to about 54 µM
Procedure, shortened: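 Diluted conditioned medium from NLuc-expressing S16 cells treated with compounds for 15 min at room temperature, then Nano-Glo substrate added; luminescence read after 5 min. Percent inhibition versus no-enzyme and DMSO controls fitted to 4-parameter Hill equation.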

[6] = Primary redox qHTS assay for identification of artifact compounds. (AID 1845223)
Procedure, shortened: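 Redox-cycling detection via DTT (250 uM final) oxidation coupled to Amplex Red (25 uM)/HRP (250 mU/mL) in HBSS. 15 min preincubation plus 30 min after DTT, room temperature. Ex/Em 525/598 nm; 4-parameter Hill fit against DMSO and 10 uM DA3003.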

CC(C)(O)C1CC=C(C(=O)OC[C@H]2O[C@@H](OC(=O)C3=CCC(C(C)(C)O)CC3)[C@H](O)[C@@H](O)[C@@H]2O)CC1 (stereo partly specified)
Potency [1]: inactive | Potency [2]: inactive | Potency [3]: inactive | Potency [4]: 4.12 µM (active) | Potency [5]: inactive | Potency [6]: inactive

C=C1C2CCC3CC2(CC(O)C2(O)C1CC(OC1OC(CO)C(O)C(O)C1O)C2(C)C)CC3(C)O (stereo unspecified)
Potency [1]: inactive | Potency [2]: inactive | Potency [3]: inactive | Potency [4]: 5.19 µM (active) | Potency [5]: inactive | Potency [6]: inactive

COc1cc(CCCO)ccc1O[C@@H]1O[C@H](CO)[C@@H](O)[C@H](O)[C@H]1O
Potency [1]: inactive | Potency [2]: inactive | Potency [3]: inactive | Potency [4]: 16.5 µM (active) | Potency [5]: inactive | Potency [6]: inactive

CC1(O)CCC2C(C3C1CCC3(C)O)C2(C)C (stereo unspecified)
Potency [1]: inactive | Potency [2]: inactive | Potency [3]: inactive | Potency [4]: inactive | Potency [5]: inactive | Potency [6]: inactive

OC[C@@]1(O)CO[C@@H](OC[C@H]2O[C@@H](OCc3ccccc3)[C@H](O)[C@@H](O)[C@@H]2O)[C@@H]1O
Potency [1]: inactive | Potency [2]: inactive | Potency [3]: inactive | Potency [4]: inactive | Potency [5]: inactive | Potency [6]: inactive

CC(=O)O[C@@H]1[C@H](O[C@@H]2O[C@H](CO)[C@@H](O)[C@H](O)[C@H]2O)[C@@H](O[C@@H]2O[C@@H](C)[C@H](O)[C@@H](O[C@@H]3O[C@H](CO)[C@@H](O)[C@H](O)[C@H]3O)[C@H]2O)[C@H](OC(=O)[C@]23CCC(C)(C)C[C@H]2C2=CCC4[C@@]5(C)C[C@H](O)[C@H](O[C@@H]6O[C@H](C(=O)O)[C@@H](O)[C@H](O)[C@H]6O)[C@@](C)(C(=O)O)C5CC[C@@]4(C)[C@]2(C)CC3)O[C@@H]1C (stereo partly specified)
Potency [1]: inactive | Potency [2]: inactive | outcome [3]: inactive [at 11.6 µM] | activity change, negative = thiol reactive [4]: 244% [at 11.5 µM] | activity, negative = inhibition [5]: 4.94% [at 11.6 µM] | redox activity (% of DA3003) [6]: -2.45% [at 11.5 µM]

CO[C@@H]1[C@]2(O)C(=O)N3/C=C\C(C)(C)c4[nH]c5ccccc5c4/C=C\3C(=O)N2[C@]23[C@H](CO)C(C)(C)N2c2ccccc2[C@]13O
Potency [1]: inactive | Potency [2]: inactive | Potency [3]: inactive | Potency [4]: 1.84 µM (active) | Potency [5]: inactive | Potency [6]: inactive

N#Cc1ccc(C2CCCc3cncn32)cc1 (stereo unspecified)
Potency [1]: inactive | Potency [2]: inactive | Potency [3]: inactive | Potency [4]: inactive | Potency [5]: inactive | Potency [6]: inactive

CCCN(CCN1CCN(c2ccccc2OC)CC1)C1CCc2ncsc2C1 (stereo unspecified)
Potency [1]: inactive | Potency [2]: inactive | Potency [3]: inactive | Potency [4]: inactive | Potency [5]: inactive | Potency [6]: inactive

O=C(OC(C(F)(F)F)C(F)(F)F)N1CCN(Cc2cccc(Oc3ccccc3)c2)CC1
Potency [1]: inactive | Potency [2]: inactive | Potency [3]: inactive | Potency [4]: inactive | Potency [5]: inactive | Potency [6]: inactive

COc1c2cc(c(O)c1OC)CCCCC(O)CCc1ccc(O)c-2c1 (stereo unspecified)
Potency [1]: inactive | Potency [2]: inactive | Potency [3]: inactive | Potency [4]: inactive | Potency [5]: inactive | Potency [6]: inactive

C=C1C(O)CCC2(C)CC3(OC)OC(=O)C(C)=C3CC12 (stereo unspecified)
Potency [1]: inactive | Potency [2]: inactive | Potency [3]: inactive | Potency [4]: inactive | Potency [5]: inactive | Potency [6]: inactive

C[C@H]1CCN2C[C@]34C[C@@]5(C(=O)Nc6c5ccc5c6OC=CC(C)(C)O5)C(C)(C)C3C[C@]12C(=O)N4C (stereo partly specified)
Potency [1]: inactive | Potency [2]: inactive | Potency [3]: inactive | Potency [4]: inactive | Potency [5]: inactive | Potency [6]: inactive

CCCN1CCC[C@@H](c2cccc(S(C)(=O)=O)c2)C1
Potency [1]: inactive | Potency [2]: inactive | Potency [3]: inactive | Potency [4]: inactive | Potency [5]: inactive | Potency [6]: inactive

COc1ccc(C2(O)c3c(ccc4c3OC(C)(CCC=C(C)C)C=C4)NC(=O)C2OC)cc1 (stereo unspecified)
Potency [1]: inactive | Potency [2]: inactive | Potency [3]: inactive | Potency [4]: inactive | Potency [5]: inactive | Potency [6]: inactive

CC(=O)OCC1OC(O[C@H]2CC[C@@]3(C)C(CC[C@]4(C)C3CC=C3[C@@H]5CC(C)(C)CC[C@]5(C(=O)O)CC[C@]34C)[C@]2(C)CO)C(O)C(O)C1OC1OC(C)C(O)C(OC2OCC(O)C(O)C2O)C1O (stereo partly specified)
Potency [1]: inactive | Potency [2]: inactive | outcome [3]: inactive [at 11.6 µM] | activity change, negative = thiol reactive [4]: 307% [at 11.5 µM] | activity, negative = inhibition [5]: 3.41% [at 11.6 µM] | redox activity (% of DA3003) [6]: -4.45% [at 11.5 µM]

OC[C@H]1O[C@@H](OCCc2ccccc2)[C@H](O)[C@@H](O)[C@@H]1O
Potency [1]: inactive | Potency [2]: inactive | Potency [3]: inactive | Potency [4]: 11.9 µM (active) | Potency [5]: inactive | Potency [6]: inactive

CC(=O)OC12CC(C)C(OC(=O)c3ccccc3)C1/C=C(/C)C(OC(=O)c1ccccc1)CC(=O)C(C)(C)/C=C/C(C)C2=O (stereo unspecified)
Potency [1]: inactive | Potency [2]: inactive | Potency [3]: inactive | Potency [4]: inactive | Potency [5]: inactive | Potency [6]: inactive

C/C=C(\C)C(=O)OC1C2(O)CC3=C4CC(=O)OC(c5ccoc5)C4(C)CCC3C(C)(C2=O)C(C(OC(C)=O)C(=O)OC)C1(C)C (stereo unspecified)
Potency [1]: inactive | Potency [2]: inactive | Potency [3]: inactive | Potency [4]: inactive | Potency [5]: inactive | Potency [6]: inactive

C/C=C(\C)C(=O)OC[C@H]1O[C@@H](O[C@H]2[C@@H](O[C@H]3O[C@H](COC(=O)/C(C)=C/C)[C@@H](O)[C@H](O)[C@H]3O[C@@H]3O[C@H](COC(=O)/C(C)=C/C)[C@@H](O)[C@H](OC(=O)/C(C)=C/C)[C@H]3O)O[C@H](COC(=O)/C(C)=C/C)[C@@H](O)[C@@H]2O)[C@H](O)[C@@H](O)[C@@H]1O
Potency [1]: inactive | Potency [2]: inactive | activity change, negative = inhibition [3]: 3.11% [at 11.6 µM] | activity change, negative = thiol reactive [4]: 8.85% [at 11.5 µM] | activity, negative = inhibition [5]: 0.483% [at 11.6 µM] | redox activity (% of DA3003) [6]: -2.39% [at 11.5 µM]

CC(C)(O)C1CCC2(C)CCCC(C)(O)C2C1 (stereo unspecified)
Potency [1]: inactive | Potency [2]: inactive | Potency [3]: inactive | Potency [4]: inactive | Potency [5]: inactive | Potency [6]: inactive
